# Source: PubChem
# Pol eta inh-1 = blocks human DNA polymerase eta activity | Potency, µM (titrated, usually from 114 µM), most hits filed as inhibitors | AID 588591 | recombinant Pol eta, fluorescent DNA replication assay | Q9Y253 | 390,000 compounds, 1.2% hits
#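 Fluorescent replication assay: 50 nM final substrate added after a 15 min room-temperature compound preincubation with 10 nM enzyme. Signal taken at 0 min and again at 10 min.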
# TDP1 inh = TDP1 (human) enzyme inhibition; AID 485290; 350,000 compounds, 0.28% hits; Potency, µM (series often up to 130 µM), hits mostly inhibitors; recombinant TDP1, AlphaScreen DNA substrate cleavage; note: nearly all actives have a fitted effect of over 40% in size
#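 AlphaScreen read-out: signal falls as enzyme removes the 3' tyrosine-FITC from a 5'-biotinylated DNA oligo (15 nM, 5 min, RT). Enzyme was E. coli-made recombinant Tdp1 at 1 nM, exposed to compound for 15 min beforehand; beads 10 ug/ml, 10 min.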
# POLB inh = DNA polymerase beta (human) inhibition | P06746 | Pol beta primer extension/strand displacement, fluorescence kinetic | Potency, µM (top dose mostly 114 µM), most hits filed as inhibitors | 340,000 compounds, 1.3% hits
#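 Kinetic readout of DNA synthesis with strand displacement by Pol beta. Compound and 10 nM enzyme sit 15 min at room temperature; 50 nM substrate starts the reaction, read immediately and at 10 min.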
# FEN1 inh = human FEN1 inhibition. P39748. Recombinant FEN1 flap cleavage, fluorescence, 15 min. Potency, µM (titrated, usually from 114 µM), usual class: inhibitors. 390,000 compounds, 0.35% hits. AID 588795; note: nearly all actives have a fitted effect of over 65% in size
#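 Concentration–response screening of FEN1 (10 nM): 15 min compound preincubation at room temperature, reaction started with 50 nM substrate and read at 0 and 15 min. Corrected, normalized data were fitted by a four-parameter Hill equation.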
# Pol kappa inh-1 = blocks human DNA polymerase kappa activity; Q9UBT6; purified Pol kappa, fluorescent DNA synthesis assay, 10 min; Potency, µM (top dose mostly 107 µM), most hits filed as inhibitors; 400,000 compounds, 0.53% hits
#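 10 nM Pol kappa was preincubated with compounds for 15 min at room temperature. Reaction started with 50 nM (final) substrate. Fluorescence read kinetically at 0 and 10 min.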
# POLI inh = DNA polymerase iota (human) inhibition | Q9UNA4 | Pol iota fluorescent replication assay, 10 min | Potency, µM (titrated, usually from 115 µM), most hits filed as inhibitors | 390,000 compounds, 1% hits
# Target sequence (Q9UNA4 whole entry, looked up): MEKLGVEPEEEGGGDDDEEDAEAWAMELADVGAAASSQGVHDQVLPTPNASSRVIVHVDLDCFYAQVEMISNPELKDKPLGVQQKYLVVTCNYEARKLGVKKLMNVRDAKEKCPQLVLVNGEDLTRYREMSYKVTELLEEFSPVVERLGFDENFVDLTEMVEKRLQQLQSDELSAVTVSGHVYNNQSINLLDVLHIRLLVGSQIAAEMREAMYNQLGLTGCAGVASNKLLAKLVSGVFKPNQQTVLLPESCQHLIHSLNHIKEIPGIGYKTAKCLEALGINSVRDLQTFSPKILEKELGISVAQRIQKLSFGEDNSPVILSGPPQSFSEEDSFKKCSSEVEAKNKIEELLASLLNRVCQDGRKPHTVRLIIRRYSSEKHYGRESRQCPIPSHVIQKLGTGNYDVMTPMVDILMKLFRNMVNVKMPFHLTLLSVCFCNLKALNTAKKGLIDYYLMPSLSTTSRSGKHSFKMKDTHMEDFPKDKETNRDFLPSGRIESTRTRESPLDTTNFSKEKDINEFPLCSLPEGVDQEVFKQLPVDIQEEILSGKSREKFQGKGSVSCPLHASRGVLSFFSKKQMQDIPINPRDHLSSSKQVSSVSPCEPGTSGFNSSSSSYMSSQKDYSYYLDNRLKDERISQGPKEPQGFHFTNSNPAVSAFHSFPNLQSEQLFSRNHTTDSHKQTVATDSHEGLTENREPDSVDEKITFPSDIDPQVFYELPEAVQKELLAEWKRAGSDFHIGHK
#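 Pol iota at 10 nM preincubated 15 min with compounds at room temperature; reaction started with fluorescent substrate, 50 nM final. Fluorescence read kinetically at 0 and 10 min; buffer-only wells as negative control.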
# Pol kappa inh-2 = confirmation of human DNA polymerase kappa inhibitors. shares compounds with Pol eta inh-1. purified Pol-kappa, fluorescent strand-displacement substrate. Potency, µM, usual class: inhibitors. 920 compounds, 76% hits
# Pol eta inh-2 = Pol eta (human) inhibition, cherry-pick confirmation; shares compounds with Pol eta inh-1; Pol eta primer extension, TAMRA/BHQ fluorescence, 10 min; Potency, µM, usual class: inhibitors; 2,600 compounds, 64% hits; AID 720502
# A number is an active result; - = inactive; ? = inconclusive; . = no result shown; ! = repeats disagree; [ ] = another dose, or the depositor's remark. Most compounds without a hit are left out; they make up all but 2.4% or so of the library. Calls come from the whole dose curve; as a rule, active = well fitted curve in the direction sought with a large enough effect; inconclusive = small, poorly fitted or top-dose-only effect, or another doubt; inactive = no such curve, though single readings can be large; an effect the other way counts as inactive or inconclusive.
SMILES,Pol eta inh-1,TDP1 inh,POLB inh,FEN1 inh,Pol kappa inh-1,POLI inh,Pol eta inh-2,others
Cc1o[nH]c(=O)c1CCC(N)C(=O)O (stereo not given),.,-,.,.,-[19.4 µM],.,.,
N#Cc1cccc(OC2=NS(=O)(=O)c3ccccc32)c1,.,-,.,.,.,.,.,
O=C(C[n+]1ccccc1Cl)c1ccc(O)c(O)c1,.,.,.,-,-,-,.,
O=[N+]([O-])c1c(Nc2ccc(O)cc2)cc(Cl)c2nonc12,50µM,.,-,?,-,3.5µM,?,
Cc1ccc2c(c1)c(=O)c1ccccc1n2CCCC(=O)Nc1ccc(Cl)cc1C,89µM,-[12.3 µM],?,-,-,-,.,Pol kappa inh-2=?
C=CCn1c(=O)[nH]c2cc(C(=O)N3CCN(c4cc(C)ccc4C)CC3)ccc2c1=O,-,-,-,-,-,-,.,
NCCCC[C@@H]1NC(=O)[C@H](CCC(=O)O)NC(=O)c2cc([N+](=O)[O-])cc(I)c2OCC[C@@H](C(N)=O)NC1=O,14µM,-,-,-,25µM,?,30,
N#Cc1nc(Nc2cccc(C(F)(F)F)c2)nc(NC2CCCC2)n1,.,-,.,.,.,.,.,
CCOc1cc(/C=C(/C#N)c2nc3ccccc3[nH]2)ccc1Oc1ccc([N+](=O)[O-])cn1,-,-,?,-,-,-,.,
COc1cccc(OCCOc2ccc(/C=C3/SC(=S)NC3=O)cc2)c1,28µM,.,10µM,-,-,?,85,Pol kappa inh-2=?
O=C1/C(=C/c2ccco2)CCC1C1CCCC1 (stereo not given),-,-,-,-,-,-,.,
COc1ccc(CSc2nc3ccncc3n2CC(=O)Nc2cc(C)cc(C)c2)cc1,-,-,-,-,-,?,.,
Cc1nnc(SCC2=C(C(=O)O)N3C(=O)C(NC(=O)c4cc(F)c(F)cc4Cl)C3SC2)s1 (stereo not given),20µM,?,?,-,?,?,34,
O=C(O)c1ccc(/C=C/c2nc3sc4c(c3c(=O)[nH]2)CCC4)cc1,22µM,50µM,-,-,?,14µM,?,
Cc1ccnc(NS(=O)(=O)c2ccc(NC(=O)c3ccc(N4C(=O)CCC4=O)cc3)cc2)n1,8.9µM,-,?,-,?,?,67,
N#Cc1c(NC(=O)/C=C/c2ccco2)sc2c1CCCC2,?,-,?,-,-,50µM,85,
O=C(O)CNC(=O)CC1S/C(=N/N=C2/NC(=O)CS2)NC1=O (stereo not given),45µM,40µM,-,-,-,?,.,Pol kappa inh-2=?
CC(=O)N1CCN(/[N+]([O-])=N/Oc2ccc([N+](=O)[O-])cc2[N+](=O)[O-])CC1,.,.,.,-,-,?,.,
Cc1ccc(CNC(=O)COC(=O)c2ccccc2OCC(=O)Nc2ccc(Br)cc2)cc1,.,.,.,-,-,-,.,
Cn1cccc1C1C(C#N)=C(N)OC2=C1C(=O)CC(C)(C)C2 (stereo not given),-,-,-,-,-,-,.,
O=C(O)COc1ccc(/C=N/n2c(COc3ccccc3)nc3ccccc3c2=O)cc1,-,-,-,-,-,-,.,
C[N+]1=C(/C=C/Nc2ccccc2Cl)C(C)(C)c2ccccc21,?,-,-,-,-,-,.,
CC(=O)NC[C@@H]1CN(c2ccc(N3CCOCC3)c(F)c2)C(=O)O1,.,-,.,.,-,.,.,
O=C1CCCC(O)=C1Sc1ccccc1C(=O)O,8.91µM,.,10µM,?,?,31.6µM,60.1,
Cc1ccc(OCC(=O)Nc2nnc(S(=O)(=O)N3CCC(C)CC3)s2)cc1,?,-,?,-,?,?,85,
SMILES,Pol eta inh-1,TDP1 inh,POLB inh,FEN1 inh,Pol kappa inh-1,POLI inh,Pol eta inh-2,others
CC(=O)Oc1ccc(C(=O)Nc2cccc(C(=O)c3cccc(NC(=O)c4ccc(OC(C)=O)cc4)c3)c2)cc1,3.2µM,.,13µM,?,?,7.9µM,54,
CC(C)C[C@H](NC(=O)[C@H](CC(C)C)NC(=O)[C@H](Cc1ccc(O)cc1)NC(=O)CNC(=O)[C@H](C)NC(=O)[C@H](CO)NC(=O)[C@H](CC(N)=O)NC(=O)[C@H](CC(C)C)NC(=O)[C@@H](NC(=O)[C@H](Cc1c[nH]c2ccccc12)NC(=O)CN)[C@@H](C)O)C(=O)NCC(=O)N1CCC[C@H]1C(=O)N1CCC[C@H]1C(=O)N1CCC[C@H]1C(=O)NCC(=O)N[C@@H](Cc1ccccc1)C(=O)N[C@@H](CO)C(=O)N1CCC[C@H]1C(=O)N[C@@H](Cc1ccccc1)C(=O)N[C@@H](CCCNC(=N)N)C(N)=O,.,-,.,.,-,.,.,
O=C(O)c1c(-n2cccc2)sc2c1CCCC2,-,-,-,-,-,-,.,
Cn1c(=O)oc2cc(S(=O)(=O)CCC(=O)N3CCN(c4cccc(Cl)c4)CC3)ccc21,-,-,-,-,-,-,.,
O=C(N/N=C/C=C\c1ccco1)c1ccccn1,?,.,?,?,50µM,?,?,
Cc1cc(N)ccc1-n1c(C)ccc1C,-,-,-,-,-,-,.,
COC/C=C/C1=CC2=CC(=O)C(C)(OC(=O)C3CCCC3)C(=O)C2=CO1 (stereo not given),20µM,-,40µM,40µM,50µM,?,48,
COc1cc2c(cc1CC=C(C)C)C(=O)C[C@@H](c1ccc(O)cc1)O2,.,-,.,.,?,.,.,
O=C(NCCCN1CCN(c2cccc(Cl)c2)CC1)Nc1ccccc1C(F)(F)F,-,-,-,-,-,-,.,
COc1ccc(OCc2nn3c(-c4ccco4)nnc3s2)cc1,?,-,?,-,-,-,.,
COc1ccc(/C=C2\SC(=S)N(NS(=O)(=O)c3ccc(C)cc3)C2=O)c(OC)c1,?,.,?,-,-,-,21,
Cc1ccc(NC(=O)c2c(NC(=O)c3ccc(F)cc3)sc3c2CCCC3)cc1C,-,-[12.3 µM],-,-,-,-,.,
COc1ccc(NC(=O)c2cc(-c3ccncc3)nc3ccccc23)c(OC)c1,-,-,.,-,-,-,.,
Cc1ccc(CSc2nc(-c3ccc(C(C)(C)C)cc3)nc3cc(=O)[nH]n23)cc1,50µM,-,?,-,?,?,85,
Cc1cnc(CNc2ccnc(-c3cccc(NS(C)(=O)=O)c3)n2)cn1,.,.,.,.,-,.,.,
O=C(CSc1ccncc1)Nc1ccc(S(=O)(=O)Nc2nccs2)cc1,17.8µM,.,-,?,?,28.2µM,47.8,
CCOC(=O)c1cc(-c2ccc(N3CCOCC3)cc2)nn1-c1ccccc1,-,-,-,-,-,-,.,
O=C(CSc1nc2nc(-c3cccs3)cc(C(F)(F)F)c2c(=O)[nH]1)NCc1ccco1,18µM,-,56µM,-,-,?,38,
O=C(CSc1ncn(-c2ccccc2)n1)Nc1nc2c(s1)CCCC2,50µM,-,32µM,-,-,25µM,?,
CCCCCOC(=O)CSc1nc2sc3c(c2c(=O)n1-c1ccccc1)CC(C)(CC)OC3 (stereo not given),-,-[12.3 µM],-,?,-,-,.,
Cc1oc2ccc(O)c(CN3CCN(Cc4ccccc4)CC3)c2c1C(=O)Nc1ccccc1,-,-,-,-,-,-,.,
O=C(NN1C(=O)/C(=C/c2ccc(O)c(O)c2)SC1=S)c1ccccc1,1.1µM,-,18µM,-,40µM,22µM,?,
